The values below come from PubChem BioAssay.

Experiment [1] can be described thus: binders of probe aFSTL3 on microarray, primary screen, stem cell growth factor project, biochemical, small-molecule microarray, fluorescence 635/667 (AID 1064).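 Also: measures binding of the biotinylated anti-FSTL3 antibody to printed compounds.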 Particulars: higher = more signal.
Experiment [2] is described as follows: binders from COS7 lysate, DM2A8 probe, primary screen, torsin A project, cell lysate, small-molecule microarray, fluorescence 635/667 (AID 1065). Particulars: higher = more signal, COS7 lysate expressing mutant human TOR1A.
Experiment [3] in a line: binders of probe aFGF2 on microarray, primary screen, stem cell growth factor project, biochemical, small-molecule microarray, fluorescence 635/667 (AID 1067).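 Also: measures binding of biotinylated aFGF2 protein to printed compounds on slides; z-score merges feature fluorescence and signal-to-noise across triplicate slides.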 As to conditions: higher = more signal.
Experiment [4] is described as follows: binders of probe aFGF10 on microarray, primary screen, stem cell growth factor project, biochemical, small-molecule microarray, fluorescence 635/667 (AID 1071).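 Also: score merges 667 nm spot intensity and signal to noise from triplicate slides.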 As to conditions: higher = more signal.
Experiment [5] deals with Neurogenic locus notch homolog protein 2 (Homo sapiens) (UniProt Q04721). In words: Notch2 binders on small-molecule microarrays, primary screen, biochemical, small-molecule microarray, 635 nm fluorescence, stem cell growth factors (AID 1073). Particulars: Notch2 binding, higher = more signal.
The target in experiment [6] is Pro-neuregulin-1, membrane-bound isoform (Homo sapiens) (UniProt Q02297). Briefly: NRG1 binders on small-molecule microarrays, primary screen, psychiatric disease protein project, biochemical, small-molecule microarray, fluorescence 635/667 (AID 1075).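 Also: score combines 667 nm spot fluorescence with signal to noise.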 Particulars: NRG1 binding, 635 nm fluorescence, higher = more signal.
Experiment [7] has as its system Neuregulin-1 EGF-like domain. Briefly: binders of neuregulin-1 EGF-like domain, primary screen, biochemical, small-molecule microarray, 635 nm fluorescence (AID 1081).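 Also: binding of the protein to compounds printed on small-molecule microarray slides.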 As to conditions: small-molecule microarray binding, higher = more signal.
The nature of experiment [8]: FRG1 promoter luciferase signal modulators, primary screen, FRG1 inhibition for FSHD, cell-based, C2C12 myotubes, firefly/Renilla luciferase, luminescence (AID 1084). As to conditions: higher = more signal, called active from +8 up or from −8 down.
Experiment [9] in a line: binders of probe aFST on microarray, primary screen, stem cell growth factor project, biochemical, small-molecule microarray, fluorescence 635/667 (AID 1086).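 Also: score merges 667 nm fluorescence with signal-to-noise of each printed compound spot.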 As to conditions: higher = more signal.
The nature of experiment [10]: binders of probe aHhip on microarray, primary screen, stem cell growth factor project, biochemical, small-molecule microarray, fluorescence 635/667 (AID 1087).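 Also: score merges spot fluorescence at 667nm with spot signal to noise ratio.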 As to conditions: higher = more signal.

Structures are written as SMILES. Active and inactive are the calls of the source.

Chain of Pro-neuregulin-1, membrane-bound isoform (Homo sapiens) (Q02297 whole entry, looked up, the tested form may be a part, canonical isoform): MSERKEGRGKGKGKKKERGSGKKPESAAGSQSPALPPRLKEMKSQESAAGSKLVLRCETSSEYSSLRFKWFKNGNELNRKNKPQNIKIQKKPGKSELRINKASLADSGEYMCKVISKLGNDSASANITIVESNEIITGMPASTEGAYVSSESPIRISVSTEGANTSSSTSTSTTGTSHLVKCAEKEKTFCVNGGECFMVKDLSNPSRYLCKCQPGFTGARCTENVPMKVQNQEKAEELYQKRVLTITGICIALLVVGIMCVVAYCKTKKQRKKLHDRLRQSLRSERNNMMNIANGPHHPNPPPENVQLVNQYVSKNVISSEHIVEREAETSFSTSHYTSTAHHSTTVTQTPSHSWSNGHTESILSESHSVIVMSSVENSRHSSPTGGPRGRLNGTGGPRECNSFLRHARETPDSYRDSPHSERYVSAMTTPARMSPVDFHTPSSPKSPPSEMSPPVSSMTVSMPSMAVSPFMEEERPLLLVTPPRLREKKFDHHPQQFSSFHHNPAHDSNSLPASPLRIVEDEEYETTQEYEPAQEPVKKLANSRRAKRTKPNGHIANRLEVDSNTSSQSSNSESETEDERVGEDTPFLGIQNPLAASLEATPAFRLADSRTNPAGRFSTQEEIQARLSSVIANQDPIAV
Chain of Neurogenic locus notch homolog protein 2 (Homo sapiens) (Q04721 whole entry, looked up, canonical isoform): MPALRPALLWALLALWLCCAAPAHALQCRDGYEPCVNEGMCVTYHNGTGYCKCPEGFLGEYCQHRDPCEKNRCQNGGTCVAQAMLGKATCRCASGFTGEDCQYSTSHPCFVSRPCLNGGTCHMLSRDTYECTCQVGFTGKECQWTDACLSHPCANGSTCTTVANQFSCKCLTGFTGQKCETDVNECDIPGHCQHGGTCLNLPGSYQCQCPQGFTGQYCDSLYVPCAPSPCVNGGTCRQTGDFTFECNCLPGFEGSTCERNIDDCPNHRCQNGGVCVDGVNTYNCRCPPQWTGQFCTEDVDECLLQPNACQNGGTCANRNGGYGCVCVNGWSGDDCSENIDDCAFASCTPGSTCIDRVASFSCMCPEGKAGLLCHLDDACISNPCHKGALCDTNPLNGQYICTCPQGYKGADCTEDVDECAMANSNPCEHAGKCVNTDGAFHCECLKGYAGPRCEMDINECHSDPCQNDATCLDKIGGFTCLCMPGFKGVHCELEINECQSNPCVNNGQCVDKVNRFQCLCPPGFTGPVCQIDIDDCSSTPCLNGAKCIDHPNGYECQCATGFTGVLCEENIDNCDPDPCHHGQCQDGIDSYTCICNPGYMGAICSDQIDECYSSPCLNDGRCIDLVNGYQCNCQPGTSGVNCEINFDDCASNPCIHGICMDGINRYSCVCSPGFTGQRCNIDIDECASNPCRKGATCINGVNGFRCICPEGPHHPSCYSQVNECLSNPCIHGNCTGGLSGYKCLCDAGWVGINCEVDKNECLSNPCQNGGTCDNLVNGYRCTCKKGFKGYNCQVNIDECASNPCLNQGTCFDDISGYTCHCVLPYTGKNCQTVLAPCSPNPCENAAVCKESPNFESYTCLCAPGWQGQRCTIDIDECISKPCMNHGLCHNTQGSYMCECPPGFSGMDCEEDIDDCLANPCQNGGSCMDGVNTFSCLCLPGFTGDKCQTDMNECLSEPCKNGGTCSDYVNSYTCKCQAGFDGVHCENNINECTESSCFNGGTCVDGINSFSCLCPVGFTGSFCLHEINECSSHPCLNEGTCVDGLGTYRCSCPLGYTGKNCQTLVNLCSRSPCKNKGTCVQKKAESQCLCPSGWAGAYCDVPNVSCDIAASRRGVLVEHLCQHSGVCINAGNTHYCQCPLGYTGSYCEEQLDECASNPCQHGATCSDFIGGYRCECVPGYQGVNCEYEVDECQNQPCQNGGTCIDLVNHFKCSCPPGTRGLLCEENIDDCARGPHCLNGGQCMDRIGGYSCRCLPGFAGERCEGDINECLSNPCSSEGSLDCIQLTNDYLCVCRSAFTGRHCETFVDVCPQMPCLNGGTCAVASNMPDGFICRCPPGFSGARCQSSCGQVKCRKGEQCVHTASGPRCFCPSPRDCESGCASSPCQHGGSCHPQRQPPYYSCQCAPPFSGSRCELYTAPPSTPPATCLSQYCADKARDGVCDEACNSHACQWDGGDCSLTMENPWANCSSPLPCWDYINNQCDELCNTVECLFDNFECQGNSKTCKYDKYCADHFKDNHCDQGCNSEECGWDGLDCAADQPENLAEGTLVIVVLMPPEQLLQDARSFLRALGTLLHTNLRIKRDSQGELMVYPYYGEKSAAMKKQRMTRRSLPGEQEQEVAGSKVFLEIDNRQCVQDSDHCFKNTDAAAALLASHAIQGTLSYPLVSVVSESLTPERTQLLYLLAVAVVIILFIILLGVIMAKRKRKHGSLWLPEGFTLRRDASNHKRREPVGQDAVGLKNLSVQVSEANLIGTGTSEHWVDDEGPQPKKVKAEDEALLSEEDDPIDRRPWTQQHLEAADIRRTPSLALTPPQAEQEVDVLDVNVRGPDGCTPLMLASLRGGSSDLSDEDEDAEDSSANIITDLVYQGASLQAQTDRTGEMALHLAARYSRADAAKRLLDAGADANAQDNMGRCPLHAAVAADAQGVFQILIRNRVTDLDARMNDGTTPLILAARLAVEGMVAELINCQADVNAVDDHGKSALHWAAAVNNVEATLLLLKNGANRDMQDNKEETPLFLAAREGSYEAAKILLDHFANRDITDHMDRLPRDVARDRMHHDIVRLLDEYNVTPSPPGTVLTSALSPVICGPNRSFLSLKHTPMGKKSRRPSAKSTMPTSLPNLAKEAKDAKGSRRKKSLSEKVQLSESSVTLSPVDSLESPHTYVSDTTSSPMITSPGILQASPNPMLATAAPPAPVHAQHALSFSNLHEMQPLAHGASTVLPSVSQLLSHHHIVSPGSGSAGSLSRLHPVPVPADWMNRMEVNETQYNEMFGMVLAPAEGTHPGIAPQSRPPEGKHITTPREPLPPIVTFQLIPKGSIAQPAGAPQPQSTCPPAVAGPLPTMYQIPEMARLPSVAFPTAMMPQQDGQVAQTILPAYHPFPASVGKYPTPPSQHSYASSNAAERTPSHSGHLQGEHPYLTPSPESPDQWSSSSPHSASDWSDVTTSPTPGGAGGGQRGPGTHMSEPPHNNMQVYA

Take `CC(C)c1ccc(NN2C(C(O)c3ccccc3)C=CC3C(=O)N(c4ccccc4)C(=O)C32)cc1` (stereo not given): the composite z-score in experiment [1] stood at 0.744; in experiment [2], 0.141; in experiment [3], 0.117; in [4] it was 0.885; in [5], 1.42; in [6], 0.905. In addition, the composite z-score is 0.793 in experiment [7], 1.13 in experiment [9] and -0.265 in experiment [10]. The z-score in [8] was 1.47 (inactive).

For the compound `COC(=O)[C@]1(Cc2ccccc2N=[N+]=[N-])N=C(c2ccc(OCCCO)cc2)O[C@@H]1c1ccccc1CN=[N+]=[N-]`, the composite z-score was found to be 0.736 in [1]; 1.08 in experiment [2]; 0.052 in experiment [3]; 0.728 in experiment [4]; 0.632 in [5]; 1.06 in [6]. Further, the composite z-score in experiment [7] is 1.16; in experiment [9], 0.484; in [10], 0.176. In addition, in [8], the z-score is -2.25 (inactive).

Consider `CC(C)N1C(=O)[C@@]2(Cc3ccccc31)c1ccccc1C(=O)N(Cc1ccccc1)[C@H]2c1ccc(CO)cc1`, for which the composite z-score in [1] was -0.244; in [2], -0.164; in experiment [3] it was -0.204; in experiment [4] it was -0.125; in experiment [5] it was -0.291; in experiment [6] it was 0.251. In addition, the composite z-score in [7] was 0.322; in experiment [9], -0.0754; in experiment [10] it was -0.391. In experiment [8], the z-score was -0.0076 (inactive).

For the compound `C=CCN1C(=O)[C@]2(O[C@H](CCO)[C@@H]([Si](C)(C)c3ccc(OC)cc3)[C@@H]2C)c2cc(N3C(=O)c4ccccc4Oc4ccccc43)ccc21`, the composite z-score was -0.086 in experiment [1]; -0.203 in [2]; -0.0392 in experiment [3]; 0.56 in [4]; 0.0699 in [5]; 0.967 in experiment [6]. The composite z-score in experiment [7] was 1.03; in experiment [9], 0.0141; in experiment [10] it was -0.236. Moreover, the z-score in [8] is -1.5 (inactive).

Take `CC1(C)OB(/C=C\CC(OC(=O)c2ccncc2)c2ccccc2)OC1(C)C` (stereo not given): the composite z-score in experiment [1] is 2.93; in experiment [2], 0.214; in [3] it was 0.0262; in experiment [4] it was -1.4; in experiment [5] it was -1.48; in experiment [6], 0.852. For the same compound, the results for the composite z-score in [7], in [9] and in experiment [10] were 0.181, -0.0939 and -0.0296, respectively. Besides, the z-score in experiment [8] is 1.99 (inactive).

Turning to `CC(C)c1ccc(NN2C(C(O)C3CCCCC3)C=CC3C(=O)N(c4ccccc4)C(=O)C32)cc1` (stereo not given), the composite z-score worked out at 0.249 in [1]; 0.333 in experiment [2]; 0.224 in [3]; 0.509 in experiment [4]; 1.6 in experiment [5]; 1.22 in [6]. For the same compound, the composite z-score in experiment [7] turned out to be 1; in experiment [9] it was 1.62; in experiment [10] it was 0.142. The z-score in experiment [8] was -1.09 (inactive).

Take `C[C@H]1C2[C@H](Cc3ccccc3)NC(=O)[C@]23C(=O)N[C@@H](Cc2ccccc2)C(=O)N2CCC[C@H]2C(=O)NC/C=C/CC/C=C/C3[C@@H]2O[C@]12C` (stereo not given in full): the composite z-score is 0.0522 in experiment [1]; 0.483 in experiment [2]; -0.129 in [3]; 0.75 in experiment [4]; 0.237 in experiment [5]; 0.0519 in [6]. Further, the composite z-score is 1.03 in experiment [7], 0.101 in experiment [9] and -0.0618 in [10]. The z-score in experiment [8] is 1.28 (inactive).

Consider `CCOC(=O)C=C1C[C@@H](c2cccc([N+](=O)[O-])c2)O[C@@H](c2cccc([N+](=O)[O-])c2)O1`, for which the composite z-score in [1] worked out at 0.654; in experiment [2], 0.178; in [3] it was 0.429; in experiment [4], 0.432; in experiment [5], 1.59; in experiment [6], 0.962. Moreover, the figures for the composite z-score in experiment [7], in [9] and in experiment [10] were 0.896, 1.72 and -0.226, respectively. Besides, in [8], the z-score was -2.17 (inactive).

`COc1ccc(CCNC(=O)[C@@]2(c3ccc([N+](=O)[O-])cc3)CC(=O)N(C3CCCCC3)[C@@H]2c2ccc(CO)cc2I)cc1`: the composite z-score in experiment [1] is 0.897; in experiment [2], 0.0603; in [3], 0.0903; in [4], 0.33; in experiment [5], 0.964; in experiment [6], 0.486. Also, the values for the composite z-score in experiment [7], in experiment [9] and in [10] were 0.827, -0.121 and 0.386, respectively. Also, the z-score in experiment [8] is -1.64 (inactive).

Regarding `O=C1C2C=CC(C(O)C3CC=CCC3)N(Nc3ccc([N+](=O)[O-])cc3)C2C(=O)N1c1ccccc1` (stereo not given), the composite z-score is 1.47 in [1]; 1.28 in [2]; 0.428 in experiment [3]; 1.14 in experiment [4]; 1.54 in [5]; 1.61 in experiment [6]. The composite z-score came to 1.26 in experiment [7], 2.28 in [9] and 0.0729 in [10]. Further, the z-score in experiment [8] was -1.06 (inactive).

As for `[N-]=[N+]=Nc1ccccc1C[C@@]1(C(=O)NCC(O)CO)N=C(c2ccc(OCCCO)cc2)O[C@@H]1c1ccccc1N=[N+]=[N-]` (stereo not given in full), the composite z-score was -0.175 in [1]; 0.045 in [2]; 0.285 in experiment [3]; 0.311 in experiment [4]; 0.194 in experiment [5]; 1.62 in experiment [6]. Besides, the composite z-score in [7] was 0.848; in [9] it was 0.941; in experiment [10], -0.134. Also, the z-score in [8] was -0.858 (inactive).

As to `CC(CO)N1C(=O)[C@@H]2[C@H]3C(=O)OCC=C[C@H]3OC23C=CCN(c2ccc4ccccc4c2)C(=O)[C@@H]13` (stereo not given in full), the composite z-score is 0.865 in [1]; -1.47 in experiment [2]; -0.149 in experiment [3]; -0.451 in [4]; -1.19 in [5]; -1.2 in experiment [6]. The composite z-score is 0.632 in experiment [7], -0.946 in experiment [9] and -0.0994 in [10]. For the same compound, the z-score in experiment [8] was 0.621 (inactive).

For the compound `[N-]=[N+]=NCc1ccccc1[C@H]1OC(c2ccc(OCCCO)cc2)=N[C@@]1(CCS(=O)(=O)c1ccccc1)C(=O)NCCN1CCOCC1`, the composite z-score in experiment [1] was -0.0144; in experiment [2], -0.523; in [3] it was 0.126; in experiment [4] it was 1.04; in [5] it was 1.67; in experiment [6] it was 1.57. The composite z-score was 1.27 in [7], 1.16 in [9] and -0.0095 in experiment [10]. In experiment [8], the z-score is 3.26 (inactive).

Consider `COc1cc2c(cc1OC)CN(C(=O)[C@@H]1[C@H]3C(=O)O[C@H](c4ccccc4)[C@H](c4ccccc4)N3[C@H](c3ccc(O)cc3)[C@@]13C(=O)Nc1ccc(C#CC4=CCCCC4)cc13)CC2`, for which the composite z-score was 0.105 in experiment [1]; 0.576 in [2]; -0.0899 in [3]; 0.864 in experiment [4]; 1.48 in experiment [5]; 0.347 in experiment [6]. Also, the composite z-score is 1.13 in experiment [7], 0.588 in experiment [9] and 0.0479 in experiment [10]. Also, the z-score in experiment [8] was 0.561 (inactive).

Take `C=CCNC(=O)[C@H]1[C@@H]2C(=O)O[C@@H](c3ccccc3)[C@@H](c3ccccc3)N2[C@@H](c2ccc(OCCO)cc2)[C@]12C(=O)Nc1ccc(C#Cc3ccc(OC)cc3)cc12`: the composite z-score was -0.179 in experiment [1]; 0.897 in experiment [2]; 0.0566 in [3]; 0.705 in experiment [4]; 1.46 in experiment [5]; 1.52 in [6]. Also, the composite z-score in [7] came out at 1.22; in experiment [9] it was 0.624; in experiment [10], 0.289. The z-score in experiment [8] is 0.744 (inactive).

In the case of `COc1ccc([Si](C)(C)[C@@H]2[C@@H](CC(=O)N3Cc4ccccc4C[C@H]3CO)O[C@]3(C(=O)N(Cc4ccc(I)cc4)c4ccccc43)[C@H]2C)cc1`, the composite z-score in experiment [1] is -0.127; in experiment [2], 0.0826; in experiment [3], -0.136; in [4], 0.184; in experiment [5], 0.472; in [6] it was 0.537. Further, the composite z-score in [7] is 0.909; in experiment [9], 0.259; in experiment [10] it was -0.204. In addition, the z-score in experiment [8] was -2.83 (inactive).
